According to PubChem BioAssay (EPA / NIEHS):
Values joined by “and” are separate entries in the source; they are usually repeats but may differ in a detail not shown here. Equal entries are not always repeated. Inconclusive results are not listed. Active and inactive are the calls of the source. Rule for the calls, unless noted: active = hit-call score of the fitted dose curve at least 0.9, where 1 is the maximum; inactive = score below 0.9.

Key:
[1] = target: Nucleoli Translocation, AR (gene 367) (UniProt P10275); assay: UPITT_HCI_U2OS_AR_TIF2_Nucleoli_Antagonist: University of Pittsburgh U2OS Androgen Receptor-Transcriptional Intermediary Factor 2 (AR-TIF2) Antagonism High Content Imaging Assay for Nucleoli Translocation (AID 2283997; active = hit-call score of the fitted dose curve at least 0.9, where 1 is the maximum)
Nucleoli Translocation, AR (gene 367), sequence (P10275 whole entry, looked up): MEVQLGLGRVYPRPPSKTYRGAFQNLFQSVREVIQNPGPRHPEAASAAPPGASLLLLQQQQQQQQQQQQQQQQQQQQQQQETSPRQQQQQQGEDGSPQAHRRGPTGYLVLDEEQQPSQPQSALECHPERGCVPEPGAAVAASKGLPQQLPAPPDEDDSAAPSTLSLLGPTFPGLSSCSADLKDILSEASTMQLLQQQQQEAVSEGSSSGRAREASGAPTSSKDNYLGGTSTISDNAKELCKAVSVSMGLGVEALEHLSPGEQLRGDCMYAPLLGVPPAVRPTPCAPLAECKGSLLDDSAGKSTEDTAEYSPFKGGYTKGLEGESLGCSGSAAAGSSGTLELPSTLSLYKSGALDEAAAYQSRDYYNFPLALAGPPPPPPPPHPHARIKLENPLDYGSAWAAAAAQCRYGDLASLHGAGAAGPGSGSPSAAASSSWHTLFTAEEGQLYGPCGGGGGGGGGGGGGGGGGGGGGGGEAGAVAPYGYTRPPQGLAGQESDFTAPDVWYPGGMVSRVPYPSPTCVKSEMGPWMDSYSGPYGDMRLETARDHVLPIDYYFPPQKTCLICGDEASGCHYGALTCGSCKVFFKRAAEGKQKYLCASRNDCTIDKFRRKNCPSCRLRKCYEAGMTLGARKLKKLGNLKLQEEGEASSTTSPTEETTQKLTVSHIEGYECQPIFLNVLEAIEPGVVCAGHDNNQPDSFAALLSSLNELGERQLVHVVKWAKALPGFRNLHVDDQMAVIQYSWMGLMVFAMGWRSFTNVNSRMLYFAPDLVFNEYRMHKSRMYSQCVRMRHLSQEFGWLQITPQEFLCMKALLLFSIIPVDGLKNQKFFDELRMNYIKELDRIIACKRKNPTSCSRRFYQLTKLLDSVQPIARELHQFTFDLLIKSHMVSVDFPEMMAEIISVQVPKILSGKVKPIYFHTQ
Method in brief: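 U2OS cells expressing RFP-tagged human AR and GFP-tagged TIF2 were imaged by high-content fluorescence microscopy for red AR signal in the nucleolar region. Compounds were screened at 20 uM final (0.2% DMSO), with activity fitted relative to DHT as baseline.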

[2] = target: Nucleoli Translocation, AR (gene 367) (UniProt P10275); assay: UPITT_HCI_U2OS_AR_TIF2_Nucleoli_Agonist: University of Pittsburgh U2OS Androgen Receptor-Transcriptional Intermediary Factor 2 (AR-TIF2) Agonism High Content Imaging Assay for Nucleoli Translocation (AID 2283998; active = hit-call score of the fitted dose curve at least 0.9, where 1 is the maximum)
Method in brief: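 Red-tagged human androgen receptor co-expressed with GFP-tagged TIF2 serves as the binding reporter. Primary testing used 20 uM final (0.2% DMSO); follow-up dose response covered 0.195 to 50 uM final (0.5% DMSO).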

[3] = target: Ratio of Nucleoli Translocation and Cytoplasm, AR (gene 367) (UniProt P10275); assay: UPITT_HCI_U2OS_AR_TIF2_Nucleoli_Cytoplasm_Ratio_Antagonist: University of Pittsburgh U2OS Androgen Receptor-Transcriptional Intermediary Factor 2 (AR-TIF2) Antagonism High Content Imaging Assay for Ratio of Nucleoli Translocation and Cytoplasm (AID 2283999; active = hit-call score of the fitted dose curve at least 0.9, where 1 is the maximum;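 note: antagonists lower the DHT-driven ratio of nucleolar to cytoplasmic red signal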)
Ratio of Nucleoli Translocation and Cytoplasm, AR (gene 367), sequence (P10275 whole entry, looked up, the tested form may be a part): as the sequence (P10275 whole entry, looked up) above
Method in brief: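 Human osteosarcoma U2OS line, AR fused to RFP, coactivator TIF2 fused to GFP. Cpds 20 uM final, 0.2% DMSO (screen); 0.195–50 uM final, 0.5% DMSO (CRC). Endpoint: nucleoli/cytoplasm red signal ratio, DHT as baseline, loss-of-signal antagonist mode.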

[4] = target: Ratio of Nucleoli Translocation and Cytoplasm, AR (gene 367) (UniProt P10275); assay: UPITT_HCI_U2OS_AR_TIF2_Nucleoli_Cytoplasm_Ratio_Agonist: University of Pittsburgh U2OS Androgen Receptor-Transcriptional Intermediary Factor 2 (AR-TIF2) Agonism High Content Imaging Assay for Ratio of Nucleoli Translocation and Cytoplasm (AID 2284000; active = hit-call score of the fitted dose curve at least 0.9, where 1 is the maximum;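 note: hits raise the red nucleolar to cytoplasm ratio above vehicle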)
Method in brief: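 U2OS cells expressing RFP-tagged human AR and GFP-tagged TIF2 were imaged by high-content fluorescence microscopy. The endpoint is the ratio of nucleolar to cytoplasmic red fluorescence, fitted for gain of signal relative to DMSO. Concentration-response spanned 0.195 to 50 uM final (0.5% DMSO).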

[5] = CCTE_Shafer_MEA_acute_spike_number: CCTE's Neural Acute Assay for Total Number of Spikes, Shafer Lab (AID 2284008);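 for AC50: curve fitted for decrease in spike count so AC50 reflects inhibitors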
Method in brief: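 Cortical neurons from rat, matured to DIV 13 or 15 on microelectrode arrays, are recorded at 37 C before and during 40-min exposure to 0.03-40 uM compound. Wells need >/= 10 active electrodes.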

[6] = CCTE_Shafer_MEA_acute_firing_rate_mean: CCTE's Neural Acute Assay for Mean Firing Rate, Shafer Lab (AID 2284009);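 note: analyzed for loss of signal so actives lower firing rate relative to DMSO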
Method in brief: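 Read-out: well-mean spike rate (spikes/recording length/electrodes), % change from 40 min pre-dose baseline to 40 min with compound. Rat cortical cultures, DIV 13 or 15, 37 C; 0.03-40 uM; DMSO as negative control.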

[7] = CCTE_Harrill_HTTr_Apoptosis_MCF7: CCTE's 6-hour Apoptosis Assessment for the High-Throughput Transcriptomics (HTTr) Platform, in MCF-7 cells cultured in DMEM + 10% fetal bovine serum, Harrill Lab (AID 2284011)
Method in brief: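 Cells are dosed with test chemicals at eight concentrations and imaged 6 hours later for caspase-3/7 activity using a green fluorogenic detection reagent. Activity is fitted in both directions against DMSO controls.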

[8] = CCTE_Shafer_MEA_acute_burst_number: CCTE's Neural Acute Assay for Single-Electrode Bursts, Shafer Lab (AID 2284013)
Method in brief: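 Rat cortical cultures, DIV 13/15; 40 min baseline, then 40 min with compound 0.03-40 uM, 37 C. Spikes: 300-5000 Hz band-pass, threshold 8x rms noise. Readout = % change in single-electrode bursts vs baseline, loss-of-signal fit.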

[9] = CCTE_Shafer_MEA_acute_burst_duration_mean: CCTE's Neural Acute Assay for Mean Burst Duration, Shafer Lab (AID 2284014);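 note: hits are decreases in mean burst duration relative to DMSO controls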
Method in brief: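 Primary rat cortical neurons on 16-electrode MEA wells, treated on DIV 13 or 15 with compound (0.03-40 uM; ≥3 wells each). 40-min baseline and 40-min exposure recordings at 37 C; percent change in mean burst duration per well versus DMSO.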

[10] = CCTE_Shafer_MEA_acute_per_burst_spike_number_mean: CCTE's Neural Acute Assay for Average Number of Spikes Per Burst, Shafer Lab (AID 2284015);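 note: hits are decreases in mean spikes per burst versus baseline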
Method in brief: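 Read-out: percent change in mean spikes per burst, each well's post-exposure 40-min recording versus its own 40-min baseline. Rat cortical cultures, DIV 13 or 15, compounds 0.03-40 uM; DMSO is negative control, loss-of-signal fitting.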

[11] = CCTE_Shafer_MEA_acute_interburst_interval_mean: CCTE's Neural Acute Assay for Mean Interburst Interval, Shafer Lab (AID 2284016);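 note: percent change of mean interburst interval versus each well's own pre-dose baseline; curves fitted for decrease in interburst interval relative to DMSO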
Method in brief: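 Rat cortical cultures, DIV 13/15; 20 min equilibration, 40 min baseline, compound 0.03-40 uM, 40 min re-recording, 37 C. Spikes detected at 8x rms noise (300-5000 Hz band-pass). Endpoint: % change in interburst interval, fitted in loss direction vs DMSO.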

[12] = CCTE_Shafer_MEA_acute_burst_percentage_mean: CCTE's Neural Acute Assay for Percentage of Spikes in a Burst, Shafer Lab (AID 2284017);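 for AC50: curve fitted for loss of signal so potency reflects decreased burst percentage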
Method in brief: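 Rat cortical cultures, DIV 13/15, 37 C. Spikes detected at 8x rms noise (300-5000 Hz band-pass). Burst spikes/total spikes averaged across electrodes per well; % change post- vs pre-treatment (40 min each), loss-of-signal fit vs DMSO.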

[13] = CCTE_Simmons_MITO_basal_resp_rate: CCTE's HepG2 Seahorse XF Respirometric Screening Assay at Basal Respiratory State, Simmons Lab (AID 2284001); conditions: actives raise or lower the signal
Method in brief: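 HepG2 cells were given test chemicals at 7 concentrations, 125 nM to 100 uM final, and oxygen consumption rate was read every 6 min (3 min mix, 3 min measure) over 72 min. Basal-phase OCR was fitted bidirectionally against DMSO.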

[14] = CCTE_Simmons_MITO_inhib_resp_rate: CCTE's HepG2 Seahorse XF Respirometric Screening Assay at Inhibited Respiratory State [full ETC block], Simmons Lab (AID 2284006); conditions: actives raise or lower the signal
Method in brief: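 Compound injected onto HepG2 cells (125 nM–100 uM final, 7 points); FCCP then rotenone/antimycin A added. Oxygen consumption read every 6 min (3 min mix, 3 min measure) for 72 min. Inhibited-state OCR fitted against DMSO.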

[15] = CCTE_Simmons_MITO_viability: CellTiter-Glo Viability Assessment for CCTE's HepG2 Seahorse XF Respirometric Screening Assay [post-hoc], Simmons Lab (AID 2284007; active = hit-call score of the fitted dose curve at least 0.9, where 1 is the maximum)
Method in brief: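 After the Seahorse oxygen-consumption sequence (basal, FCCP, rotenone/antimycin A; 72 min total), HepG2 viability was scored as ATP content by bioluminescence. Chemicals ran at seven concentrations up to 100 uM final for 90 min.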

[16] = CCTE_Harrill_HTTr_CellCount_MCF7: CCTE's Cell Proliferation Assessment for the High-Throughput Transcriptomics (HTTr) Platform, Harrill Lab (AID 2284012; active = hit-call score of the fitted dose curve at least 0.9, where 1 is the maximum;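 note: count of Hoechst-stained nuclei per well by high-content imaging in MCF-7 cells; cells exposed to compound for six hours; intended direction is loss of nuclei count meaning fewer cells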)
Method in brief: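 Chemicals in eight-point dilution series are added to MCF-7 cells for six hours, nuclei are stained with Hoechst and imaged, and per-well nuclei counts are fitted in both directions relative to DMSO controls.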

[17] = CCTE_Harrill_HTTr_Viability_MCF7: CCTE's 6-hour Cell Viability Assessment for the High-Throughput Transcriptomics (HTTr) Platform, in MCF-7 cells cultured in DMEM + 10% fetal bovine serum, Harrill Lab (AID 2284010)
Method in brief: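 Cells were dosed with chemicals in an eight-point dilution series, imaged 6 hours later for propidium iodide uptake, and the endpoint was analyzed by bidirectional fitting against DMSO as negative control.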

Measured: AC50

C[C@H]1[C@H](c2ccc(Cl)cc2)SC(=O)N1C(=O)NC1CCCCC1
inactive: [2] | [3] | [4] | [7]
active: [1] 27.4 µM | [5] 13 µM | [6] 13.1 µM | [8] 10.3 µM | [9] 20 µM | [10] 17.2 µM | [11] 28.7 µM | [12] 19.8 µM

CC(C)(C)C(O)/C(=C\c1ccc(Cl)cc1Cl)n1cncn1 (stereo not given)
inactive: [14] | [15] | [7] | [16]
active: [13] 15.8 µM

CCC(C)Nc1c([N+](=O)[O-])cc(C(C)(C)C)cc1[N+](=O)[O-] (stereo not given)
not listed: [1] | [2] | [3] | [4] | [16] | [17]
inactive: all other assays above

O=[N+]([O-])/N=C1\NCCN1Cc1ccc(Cl)nc1
not listed: [3] | [13] | [14] | [15] | [17]
inactive: all other assays above

Oc1ccc(Cl)cc1Cc1ccccc1
active: [1] 19.1 µM | [2] 13 µM | [3] 7.42 µM | [13] 18.3 µM and 24 µM | [5] 1.07 µM | [6] 1.08 µM | [8] 0.814 µM | [12] 2.55 µM
inactive: [14] | [15] | [17] | [7] | [16] | [9] | [10] | [11]

CC(C)(C)C(O)C(Oc1ccc(Cl)cc1)n1cncn1 (stereo not given)
inactive: [7]

N#CN
inactive: [5] | [6] | [7] | [8] | [9] | [10] | [11] | [12]

CCc1ccc(C(=O)NN(C(=O)c2cc(C)cc(C)c2)C(C)(C)C)cc1
inactive: [7]

ClC1C(Cl)C(Cl)C(Cl)C(Cl)C1Cl (stereo not given)
inactive: [7] | [16] | [8] | [11]
active: [5] 20 µM | [6] 20 µM | [9] 20 µM | [10] 1.62 µM | [12] 1.53 µM

CNC(=O)Oc1ccccc1OC(C)C
inactive: [7]

O=C1c2ccccc2C(=O)N1SC(Cl)(Cl)Cl
inactive: [5] | [6] | [7] | [16] | [8] | [9] | [10] | [11] | [12]
